Assay outcomes deposited in PubChem by National Center for Advancing Translational Sciences (NCATS).
Only some compounds are listed: those with a hit (about 18% of all), similar ones and a draw of the others.
GCN5L2 inh: qHTS Assay for Inhibitors of GCN5L2 | Histone acetyltransferase KAT2A (Homo sapiens), Q92830 | GCN5L2 HAT assay, ThioGlo1 CoA-SH fluorescence | Potency, µM (doses to about 58.9 µM), for inactives: at the top dose activity change, negative = inhibition, actives largely listed as inhibitors | hit rate 0.21% among 390,000 | AID 504327, 2011
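Titration-based screen in which CoA formation is detected via maleimide probe ThioGlo1 (50uM) turning fluorescent on thiol reaction; substrates H3(1-25) 75uM and acetyl-CoA 70uM, GCN5L2 20nM, 20 min incubation at room temperature.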
TDP1 block: qHTS Assay for Inhibitors of Tyrosyl-DNA Phosphodiesterase (TDP1) | recombinant TDP1, AlphaScreen DNA substrate cleavage | Potency, µM (highest dose often 130 µM), inactives show top-dose activity change, negative = inhibition, usual class: inhibitors | hit rate 0.28% among 350,000; also: nearly all actives have a fitted effect of over 40% in size
Target sequence (Q9NUW8 whole entry, looked up): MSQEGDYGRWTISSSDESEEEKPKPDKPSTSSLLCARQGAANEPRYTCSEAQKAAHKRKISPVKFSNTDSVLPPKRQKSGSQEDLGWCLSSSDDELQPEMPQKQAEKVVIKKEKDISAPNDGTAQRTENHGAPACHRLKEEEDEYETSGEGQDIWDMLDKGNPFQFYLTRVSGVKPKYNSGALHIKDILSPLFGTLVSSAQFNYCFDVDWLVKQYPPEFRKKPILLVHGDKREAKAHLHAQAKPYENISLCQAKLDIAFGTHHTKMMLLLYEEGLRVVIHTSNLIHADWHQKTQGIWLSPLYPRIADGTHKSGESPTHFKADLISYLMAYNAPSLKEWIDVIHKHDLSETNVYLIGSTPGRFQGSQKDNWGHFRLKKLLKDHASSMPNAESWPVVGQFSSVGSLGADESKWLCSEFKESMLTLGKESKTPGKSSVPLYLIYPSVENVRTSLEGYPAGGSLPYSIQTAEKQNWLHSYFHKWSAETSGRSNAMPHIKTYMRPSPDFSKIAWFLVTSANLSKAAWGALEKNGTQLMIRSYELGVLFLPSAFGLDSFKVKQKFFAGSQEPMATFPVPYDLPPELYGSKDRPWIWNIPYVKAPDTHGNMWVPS
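E. coli-derived human Tdp1, 1 nM final. Cpd preinc 15 min RT; substrate 15 nM final, 5 min RT; AS bead mix 10 ug/ml final, 10 min RT. Signal loss = tyrosine-FITC cleavage. No-enzyme wells = max signal.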
TDP1 cell noCPT: qHTS for Inhibitors of human tyrosyl-DNA phosphodiesterase 1 (TDP1): qHTS in cells in absence of CPT | DT40 Tdp1-/- hTDP1 cells, no CPT, ATP luminescence, 48 h | Potency, µM (highest dose often 46.2 µM), inactives show at the top dose activity change, negative = growth inhibition, hits mostly inhibitors | hit rate 15% among 420,000 | AID 686978, 2013; also: nearly all actives have a fitted effect of over 55% in size
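No-CPT arm: Tdp1-/-;hTDP1 DT40 cells (400/well) plus compounds, incubated ≥48 hr at 37 °C. Readout CellTiter-Glo luminescence.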
VDR inh: Inhibitors of the vitamin D receptor (VDR): qHTS. Vitamin D3 receptor (Homo sapiens), P11473. VDR-SRC2-3 peptide fluorescence polarization, 2 h. Potency, µM, without a hit: max response, negative = inhibition, usual class: inhibitors. hit rate 0.93% among 400,000. AID 504847, 2011
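Fluorescence polarization assay of small-molecule disruption of VDR binding to coregulator peptide SRC2-3. Compounds and controls pin-transferred, then read after 2 h incubation at ambient room temperature.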
DT40 TDP1 CPT: qHTS for Inhibitors of human tyrosyl-DNA phosphodiesterase 1 (TDP1): qHTS in cells in presence of CPT. chicken DT40 Tdp1-/-;hTDP1 cells + 20 nM CPT, ATP luminescence, 48 h. Potency, µM (titrated, usually from 46.2 µM), for the others: top-dose activity change, negative = growth inhibition, most hits filed as inhibitors. hit rate 12% among 420,000. AID 686979, 2013; also: nearly all actives have a fitted effect of over 55% in size
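Chicken DT40 Tdp1-/- cells complemented with human TDP1, 400 cells/well, exposed to compounds plus 20 nM camptothecin for at least 48 h at 37 C; viability read as ATP content by CellTiter-Glo luminescence.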
PLK1 PBD block: qHTS for Inhibitors of PLK1-PDB (polo-like kinase 1 - polo-box domain): Primary Screen; AID 720504, 2013; hit rate 2.8% among 360,000; Potency, µM, without a hit: max response, negative = inhibition, usual class: inhibitors; Plk1 PBD binding of FITC phosphopeptide, fluorescence polarization; Serine/threonine-protein kinase PLK1 (Homo sapiens), P53350; also: series mostly up to about 57 µM; nearly all actives have a fitted effect of over 65% in size
Starred values were filed as active, the others as inactive; ? = inconclusive; / = not tested or not shown; [ ] = dose if it differs, or a comment. Calls follow the shape of the dose curve; as a rule, active = well fitted curve in the direction sought with a large enough effect; inconclusive = small, poorly fitted or top-dose-only effect, or another doubt; inactive = no such curve, though single readings can be large; an effect the other way counts as inactive or inconclusive. % is scaled to controls: 0 for no effect and ±100 for the full control effect; potency is read from the fitted curve at half-maximal effect.

SMILES	GCN5L2 inh	TDP1 block	TDP1 cell noCPT	VDR inh	DT40 TDP1 CPT	PLK1 PBD block
CCOc1ccc(NC(=O)COc2ccc(S(=O)(=O)N3CCOCC3)cc2)cc1	-2%	1%	?	-2%	3.3µM*	2%
CCOc1ccc2[nH]c(=O)c(CN(CCCN3CCOCC3)C(=O)Nc3ccc(F)cc3)cc2c1	/	/	11%	10%	-2%	-1%
O=C(c1ccc(F)cc1)c1cn(Cc2ccccc2)c2cc3c(cc2c1=O)OCO3	-1%	2%	?	-2%	?	/
O=C1CCCCCN1C(=O)c1ccc(C(=O)N2CCCCCC2=O)cc1	-4%	1%	-29%	-2%	-8%	30µM*
CCOC(=O)[C@]12CCC=C1N(Cc1ccc3c(c1)OCO3)C(=O)[C@H](CC(=O)N1CCC(c3ccccc3)CC1)C2	/	/	16µM*	/	?	2%
COc1ccc2c(C)cc(=O)oc2c1	2%	2%[56.1 µM]	-8%	-10%	3%	3%
COC(=O)[C@]12CCCCC=C1N(Cc1ccc(Cl)cc1Cl)C(=O)[C@H](CC(=O)NCCc1ccccc1OC)C2	/	/	?	/	?	2%
COC(C(=O)C(O)C(C)O)C1Cc2cc3cc(OC4CC(OC5CC(O)C(O)C(C)O5)C(O)C(C)O4)c(C)c(O)c3c(O)c2C(=O)C1OC1CC(OC2CC(OC3CC(O)C(OC)C(C)O3)C(O)C(C)O2)C(O)C(C)O1 (stereo not given)	/	/	0.15µM*	-6%	0.1µM*	-5%
O=C(NCCCCCCNC(=O)OCc1ccccc1)OCc1ccccc1	/	/	-2%	-13%	1%	-11%
Cc1c(NC(=S)N/N=C/c2cccc(O)c2)c(=O)n(-c2ccccc2)n1C	-4%	5%	-4%	16%	-9%	-6%
CCN(CC(=O)Nc1cc(Cl)ccc1C)C(=O)c1nc2nc(C)cc(C)n2n1	1%	-2%	-7%	10%	-13%	-13%
Cc1ccc(-c2csc3ncnc(SCC(=O)c4ccc5c(c4)OCCO5)c23)cc1	5%	5%	?	-1%	?	-4%
O=C(COc1ccccc1Cl)NC(=S)N1CCc2ccccc21	-1%	6%	?	-5%	-23%	-2%
C=CCNC(=S)NNC(=O)COc1ccc2cc(Br)ccc2c1	6%	5%	8.2µM*	-5%	?	-20%
COc1ccc(-c2ccc(C(C)=O)cc2)cc1[C@H]1[C@H]2C=CC[C@@H](C)[C@@H]2C(=O)N1Cc1ccccc1	2%	5%	16µM*	-11%	23µM*	-9%
CC(=O)N1CCN(c2ccc(NCc3cccs3)cc2)CC1	-4%	5%	-28%	-18%	-19%	?
CCCCCCCCCC[N+](C)(C)CC/C=C1/c2ccccc2Sc2ccc(Cl)cc21	-3%	/	3.7µM*	-9%	5.2µM*	-18%
c1ccc2c(c1)nc(Nc1ccc3c(c1)OCO3)c1nnnn12	-17%	3%	16µM*	-7%	?	-2%
O=C(CNC(=O)c1cccc(F)c1)N/N=C/c1ccc([N+](=O)[O-])s1	-5%	-1%	5.8µM*	12%	18µM*	-6%
Cc1ccc(NC(=S)NCCc2c[nH]c3ccccc23)c(C)c1	3%	3%	21µM*	-7%	13µM*	3%
O=C(O)CSc1nc2ccccc2s1	?	3%	16%	-3%	14%	-6%
Cn1cc(CN2CCCC(C(=O)c3cccs3)C2)c(-c2cccc(Cl)c2)n1 (stereo not given)	-11%	5%	16µM*	-4%	?	5%
CCOC(=O)C1=CCN(S(=O)(=O)c2ccc(F)cc2)C1c1ccccc1 (stereo not given)	/	/	21µM*	/	?	1%
O=C(CSc1ncnc2c1oc1ccccc12)N1CCN(c2ccccc2)CC1	/	/	29µM*	12%	?	-4%
Cc1ccccc1OC1=NS(=O)(=O)c2ccccc21	-1%	3%	?	-12%	?	30µM*
SMILES	GCN5L2 inh	TDP1 block	TDP1 cell noCPT	VDR inh	DT40 TDP1 CPT	PLK1 PBD block
NC(=O)CSc1nc2ccccc2c(=O)n1-c1ccccc1	-9%	/	10%	5%	2%	4%
Cc1ncc2c(c1CNC(=O)c1ccccc1F)CCN(C(=O)c1ccccc1-n1cccn1)C2	/	/	-29%	/	11%[9.04 µM]	/
Cn1cccc1C(C#N)c1ncc(C(F)(F)F)cc1Cl (stereo not given)	-9%	0%	7.3µM*	?	?	-7%
OCCN1CCN(c2nc(NCc3ccco3)c3ccccc3n2)CC1	-5%	5%	-14%	-15%	-26%	-8%
COc1ccc(-c2ccc(CN3C(C(C)C)C(=O)N(Cc4cn(CCC5OCCCO5)nn4)CCS3(=O)=O)cc2)cn1 (stereo not given)	/	/	21µM*	/	15µM*	-3%
CCCS(=O)(=O)NC(=O)C1(C)CCCN(C(=O)c2cc(OC)ccc2Br)C1 (stereo not given)	/	/	-2%	/	-4%	-3%
CCOc1ccccc1C(=O)N(Cc1cc(OC)c(OC)c(OC)c1)c1ccccn1	-14%	-4%	?	13%	18µM*	/
O=C(O)CSc1nc(-c2cccs2)cc(C(F)(F)F)n1	0%	3%	-19%	14%	0%	-5%
COC(=O)[C@]12CCCCC=C1N(CCC1=CCCCC1)C(=O)[C@H](CC(=O)N1CCCCC1)C2	/	/	23µM*	/	18µM*	-1%
COc1cc2c(cc1OC)C(C)N(C(=O)Nc1ccc(F)cc1)CC2 (stereo not given)	-12%	/	7.3µM*	-17%	13µM*	-6%
Cc1ccc(NC(=O)c2ccc(S(=O)(=O)NCc3cccnc3)cc2)c(C)c1	-3%	/	?	-3%	-26%	0%
CCOc1ccc(N(C)C(=O)C2CCN(S(=O)(=O)c3ccc4c(c3)CCCN4C(C)=O)CC2)cc1	3%	-1%	?	0%	?	/
Cc1nnc(SCc2ccc(Cl)cc2Cl)[nH]c1=O	3%	3%	-16%	1%	-12%	-7%
CCN1CCN(C(=O)c2cc(NC(=O)COC)cc3nc(-c4ccncc4)n(C)c23)CC1	/	/	17%	/	-2%	/
O=C(CCC(=O)c1cccs1)NCc1cccc(Cl)c1	3%	/	-3%	-9%	-14%	-3%
O=C(O)c1ccc(/C=N/NC(=O)c2cc(-c3cccs3)nc3ccccc23)cc1	-7%	3%	12µM*	-14%	?	-13%
Cc1ccc2[nH]c(=O)c3cc(C(=O)NCCc4ccc(Cl)cc4)sc3c2c1	4%	4%	?	1%	?	/
Cc1ccc(CNC(=O)CS(=O)(=O)Cc2nc(-c3ccccc3C)oc2C)cc1	-2%	1%	16µM*	-17%	?	/
